The target in test [1] is MAP kinase-activated protein kinase 2 (Homo sapiens) (UniProt P49137). The note with it: at 10 µM.
Test [2] has as its target MAP kinase-activated protein kinase 3 (Homo sapiens) (UniProt Q16644). The conditions noted are these: at 10 µM.
Test [3] concerns the target Serine/threonine-protein kinase MARK1 (Homo sapiens) (UniProt Q9P0L2). The conditions noted are these: at 1 µM.
Test [4] shares this target. The conditions noted are these: at 10 µM.
For test [5], the target named is Dual specificity mitogen-activated protein kinase kinase 1 (Homo sapiens) (UniProt Q02750). The note with it: at 1 µM.
Sequence of Dual specificity mitogen-activated protein kinase kinase 1 (Homo sapiens) (Q02750 whole entry): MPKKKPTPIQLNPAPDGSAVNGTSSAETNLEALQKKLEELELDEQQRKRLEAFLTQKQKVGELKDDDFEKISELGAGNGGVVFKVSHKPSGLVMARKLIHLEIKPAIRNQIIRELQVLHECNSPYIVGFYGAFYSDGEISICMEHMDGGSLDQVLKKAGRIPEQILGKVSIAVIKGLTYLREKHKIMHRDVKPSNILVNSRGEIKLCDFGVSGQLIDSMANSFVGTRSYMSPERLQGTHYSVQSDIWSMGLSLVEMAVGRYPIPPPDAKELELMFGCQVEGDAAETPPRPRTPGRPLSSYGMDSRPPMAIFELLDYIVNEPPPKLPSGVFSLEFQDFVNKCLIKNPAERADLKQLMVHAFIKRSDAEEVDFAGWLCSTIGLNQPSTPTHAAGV
The target is the same in test [6]. The note with it: at 10 µM.
Test [7] has as its target Maternal embryonic leucine zipper kinase (Homo sapiens) (UniProt Q14680). The note with it: at 1 µM.
Test [8] shares this target. The note with it: at 10 µM.
Test [9] concerns the target Misshapen-like kinase 1 (Homo sapiens) (UniProt Q8N4C8). The note with it: at 1 µM.
Test [10] shares this target. The note with it: at 10 µM.

Sequence of MAP kinase-activated protein kinase 2 (Homo sapiens) (P49137 whole entry, looked up): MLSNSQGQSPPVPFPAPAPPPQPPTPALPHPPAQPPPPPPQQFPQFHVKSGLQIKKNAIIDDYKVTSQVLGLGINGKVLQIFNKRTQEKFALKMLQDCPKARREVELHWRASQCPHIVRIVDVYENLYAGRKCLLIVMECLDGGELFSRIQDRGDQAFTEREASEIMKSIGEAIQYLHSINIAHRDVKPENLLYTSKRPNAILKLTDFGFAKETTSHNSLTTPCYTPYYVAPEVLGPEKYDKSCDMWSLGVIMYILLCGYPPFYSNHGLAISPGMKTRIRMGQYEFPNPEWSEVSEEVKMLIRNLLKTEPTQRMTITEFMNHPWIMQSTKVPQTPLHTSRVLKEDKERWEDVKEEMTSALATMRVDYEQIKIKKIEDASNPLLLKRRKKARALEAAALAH
Sequence of Serine/threonine-protein kinase MARK1 (Homo sapiens) (Q9P0L2 whole entry, looked up): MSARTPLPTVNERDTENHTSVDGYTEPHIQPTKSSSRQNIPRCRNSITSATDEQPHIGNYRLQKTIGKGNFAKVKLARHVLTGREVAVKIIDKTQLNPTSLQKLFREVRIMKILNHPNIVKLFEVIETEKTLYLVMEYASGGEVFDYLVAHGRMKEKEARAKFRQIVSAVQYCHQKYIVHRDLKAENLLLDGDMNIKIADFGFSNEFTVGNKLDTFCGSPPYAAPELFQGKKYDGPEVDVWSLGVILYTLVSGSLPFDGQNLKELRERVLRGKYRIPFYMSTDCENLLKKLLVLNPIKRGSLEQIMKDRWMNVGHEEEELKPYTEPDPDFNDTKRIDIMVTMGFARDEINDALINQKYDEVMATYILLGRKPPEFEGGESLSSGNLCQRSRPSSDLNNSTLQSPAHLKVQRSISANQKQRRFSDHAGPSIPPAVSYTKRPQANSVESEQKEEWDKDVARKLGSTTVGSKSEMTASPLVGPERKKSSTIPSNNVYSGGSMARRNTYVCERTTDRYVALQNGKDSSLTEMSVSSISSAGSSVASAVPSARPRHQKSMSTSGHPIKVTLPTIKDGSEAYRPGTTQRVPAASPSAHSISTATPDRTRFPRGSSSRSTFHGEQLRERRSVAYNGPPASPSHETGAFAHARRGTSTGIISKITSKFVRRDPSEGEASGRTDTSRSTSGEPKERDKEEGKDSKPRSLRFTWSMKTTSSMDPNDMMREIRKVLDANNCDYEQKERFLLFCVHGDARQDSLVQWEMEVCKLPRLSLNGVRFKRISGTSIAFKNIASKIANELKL
Sequence of Misshapen-like kinase 1 (Homo sapiens) (Q8N4C8 whole entry, looked up): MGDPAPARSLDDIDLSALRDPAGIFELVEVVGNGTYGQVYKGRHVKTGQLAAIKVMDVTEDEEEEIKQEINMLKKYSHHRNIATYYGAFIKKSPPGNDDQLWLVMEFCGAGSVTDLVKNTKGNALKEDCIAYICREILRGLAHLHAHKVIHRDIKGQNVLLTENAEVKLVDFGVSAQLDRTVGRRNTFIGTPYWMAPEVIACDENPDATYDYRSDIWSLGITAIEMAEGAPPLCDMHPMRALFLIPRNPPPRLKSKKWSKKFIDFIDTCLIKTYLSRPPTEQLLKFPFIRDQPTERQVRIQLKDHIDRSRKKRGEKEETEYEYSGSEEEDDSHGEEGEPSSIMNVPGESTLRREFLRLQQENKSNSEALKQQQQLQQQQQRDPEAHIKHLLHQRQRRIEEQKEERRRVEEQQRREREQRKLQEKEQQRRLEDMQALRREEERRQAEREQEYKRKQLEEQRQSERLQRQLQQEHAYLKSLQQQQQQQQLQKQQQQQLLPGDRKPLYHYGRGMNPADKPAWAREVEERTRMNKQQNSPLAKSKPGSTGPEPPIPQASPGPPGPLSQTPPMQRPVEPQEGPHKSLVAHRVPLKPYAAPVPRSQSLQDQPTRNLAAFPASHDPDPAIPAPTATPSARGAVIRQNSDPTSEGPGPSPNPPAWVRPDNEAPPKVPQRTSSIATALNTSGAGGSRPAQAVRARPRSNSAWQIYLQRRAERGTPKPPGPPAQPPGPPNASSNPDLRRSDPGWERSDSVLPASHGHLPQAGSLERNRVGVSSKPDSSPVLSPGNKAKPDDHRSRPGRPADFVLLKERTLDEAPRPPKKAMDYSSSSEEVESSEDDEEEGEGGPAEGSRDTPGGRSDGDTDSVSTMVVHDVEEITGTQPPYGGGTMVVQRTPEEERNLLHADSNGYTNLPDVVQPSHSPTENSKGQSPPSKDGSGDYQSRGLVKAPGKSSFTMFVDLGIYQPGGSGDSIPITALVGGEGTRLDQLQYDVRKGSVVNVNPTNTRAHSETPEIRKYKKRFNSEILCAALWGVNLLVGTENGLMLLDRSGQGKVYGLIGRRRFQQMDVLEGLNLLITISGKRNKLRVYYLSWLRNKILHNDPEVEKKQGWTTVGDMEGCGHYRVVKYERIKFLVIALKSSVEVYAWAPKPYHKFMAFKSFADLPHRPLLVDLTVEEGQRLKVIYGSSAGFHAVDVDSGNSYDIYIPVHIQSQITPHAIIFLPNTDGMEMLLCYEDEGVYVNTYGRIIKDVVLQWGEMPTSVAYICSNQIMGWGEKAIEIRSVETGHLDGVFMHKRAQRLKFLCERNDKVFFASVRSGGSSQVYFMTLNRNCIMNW
Sequence of MAP kinase-activated protein kinase 3 (Homo sapiens) (Q16644 whole entry, looked up): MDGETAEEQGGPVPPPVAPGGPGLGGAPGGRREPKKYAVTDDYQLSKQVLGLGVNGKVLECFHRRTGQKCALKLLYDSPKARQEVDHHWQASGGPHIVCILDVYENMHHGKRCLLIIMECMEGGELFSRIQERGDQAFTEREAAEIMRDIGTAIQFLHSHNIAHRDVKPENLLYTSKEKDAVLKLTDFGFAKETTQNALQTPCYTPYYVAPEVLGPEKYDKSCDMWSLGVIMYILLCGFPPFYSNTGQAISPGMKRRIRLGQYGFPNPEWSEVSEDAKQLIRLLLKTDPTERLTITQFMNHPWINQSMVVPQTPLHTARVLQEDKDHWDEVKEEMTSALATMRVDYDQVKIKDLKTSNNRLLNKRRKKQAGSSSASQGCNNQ
Sequence of Maternal embryonic leucine zipper kinase (Homo sapiens) (Q14680 whole entry, looked up): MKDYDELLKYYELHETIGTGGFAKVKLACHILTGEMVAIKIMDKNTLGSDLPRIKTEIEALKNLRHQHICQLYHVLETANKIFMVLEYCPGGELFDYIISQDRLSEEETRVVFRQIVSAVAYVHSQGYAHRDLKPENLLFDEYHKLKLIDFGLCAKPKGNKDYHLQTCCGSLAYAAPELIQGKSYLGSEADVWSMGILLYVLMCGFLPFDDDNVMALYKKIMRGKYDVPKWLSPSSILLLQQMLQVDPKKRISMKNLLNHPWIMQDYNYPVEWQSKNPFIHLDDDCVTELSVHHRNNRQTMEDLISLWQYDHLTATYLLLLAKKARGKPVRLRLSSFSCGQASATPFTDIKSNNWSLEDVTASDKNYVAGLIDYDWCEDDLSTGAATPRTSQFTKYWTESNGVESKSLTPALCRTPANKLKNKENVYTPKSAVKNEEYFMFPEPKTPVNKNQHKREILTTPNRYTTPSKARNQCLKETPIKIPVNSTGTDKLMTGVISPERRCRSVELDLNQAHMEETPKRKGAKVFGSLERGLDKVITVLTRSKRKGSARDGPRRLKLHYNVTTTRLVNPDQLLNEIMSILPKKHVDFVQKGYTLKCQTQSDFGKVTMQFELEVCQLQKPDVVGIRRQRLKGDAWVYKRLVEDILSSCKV

With `NC(=O)Nc1sc(-c2ccc(F)cc2)cc1C(N)=O`, the residual activity stood at 83% in test [1]; 86% in test [2]; 57% in test [3]; 17% in [4]; 44% in test [5]; 34% in [6]. For the same compound, the residual activity in [7] was determined as 72%; in [8], 24%; in test [9] it was 81%; in test [10] it was 47%.
With `O=C1NC(=O)C(c2c[nH]c3ccccc23)=C1c1c[nH]c2ccccc12`, the residual activity came out at 79% in test [1]; 81% in [3]; 37% in test [4]; 34% in test [5]; 7% in test [6]; 80% in test [7]. In addition, the residual activity is 27% in [8] and 41% in [10].
For the compound `COc1cc2nccc(Oc3ccc(NC(=S)NC(=O)c4ccccc4C)cc3)c2cc1OC`, the residual activity in test [1] turned out to be 66%; in test [2], 56%; in [3], 81%; in test [4] it was 75%; in [5] it was 86%; in test [6] it was 68%. The residual activity in test [7] stood at 98%; in test [8], 84%; in test [9], 77%; in test [10], 69%.
For `COc1cc2ncnc(Nc3cccc(Cl)c3)c2cc1OC`, the residual activity in [1] worked out at 105%; in test [2] it was 65%; in test [4], 83%; in [5] it was 114%; in [6] it was 71%; in test [7], 89%. The residual activity turned out to be 59% in test [8] and 76% in [10].
Turning to `CC(C)c1nn(-c2c(Cl)cccc2Cl)c2nc(Cc3ccc(OCCO)cc3)[nH]c(=O)c12`, the residual activity amounted to 89% in test [1]; 91% in [2]; 80% in test [3]; 47% in test [4]; 82% in test [5]; 65% in test [7]. In addition, the residual activity in [8] worked out at 67%; in [9], 97%; in test [10], 93%.
Regarding `O=C(Nc1nc2ccccc2n1CCN1CCOCC1)c1cccc([N+](=O)[O-])c1`, the residual activity in [2] was 84%; in test [3], 80%; in [4], 81%; in test [5], 66%; in test [6], 81%; in test [7] it was 65%. The residual activity in [8] is 45%.
On to `O=c1cc(N2CCOCC2)oc2c(-c3ccccc3)cccc12`, for which, in test [8], the residual activity came to 72%.
As for `CC(C)N(CCC(=O)c1ccc2ccccc2c1)Cc1ccccc1`, the residual activity in test [3] was found to be 73%; in [4], 75%; in test [7], 75%; in [8] it was 87%.
As to `O=S(=O)(c1cccc2cnccc12)N1CCCNCC1`, the residual activity was 75% in [7] and 16% in [8].
As to `COc1ccc2c(c1)c(C1=C(c3c[nH]c4ccccc34)C(=O)NC1=O)cn2CCCN(C)C`, the residual activity was determined as 135% in [2]; 75% in test [3]; 53% in test [4]; 102% in [5]; 75% in [6]; 54% in test [7]. Moreover, the results for the residual activity in test [8] and in test [10] were 26% and 61%, respectively.
As for `O=c1c(-c2ccc(F)cc2)c(-c2ccncc2)[nH]n1-c1ccc(Cl)cc1`, the residual activity came out at 102% in test [6] and 55% in test [10].
For the compound `CCN1/C(=C/C(C)=O)Sc2ccc(OC)cc21`, the residual activity came to 67% in [3] and 65% in test [4].
For the compound `N#Cc1c(NC(=O)c2cccc3ccccc23)sc2c1CCCC2`, the residual activity in test [2] stood at 88%; in [3], 100%; in test [4] it was 92%; in test [7] it was 87%; in [8] it was 91%; in test [9] it was 95%. Moreover, the residual activity in test [10] is 93%.
`CCOC(=O)c1c(C)[nH]c(/C=C2\C(=O)Nc3ccccc32)c1C`: the residual activity in [2] was 95%; in test [3], 89%; in test [4], 87%; in test [7], 77%; in test [8], 97%; in [9] it was 86%. Also, in test [10], the residual activity amounted to 75%.
With `NC(=O)c1cccc(-c2cc(Nc3ccc(OC(F)(F)F)cc3)ncn2)c1`, the residual activity in test [7] came to 74%; in [8], 75%.
Take `Nc1ncnc2c1cnn2-c1ccccc1`: the residual activity in test [2] amounted to 92%; in test [3], 89%; in [4], 88%; in test [6], 79%; in test [7], 95%; in test [8] it was 73%. Further, the residual activity in [10] was 99%.
With `CCN(CC)CCNC(=O)c1c(C)[nH]c(/C=C2\C(=O)Nc3ccc(Cl)cc32)c1C`, the residual activity in [3] stood at 14%; in [4] it was 3%; in test [5], 21%; in test [6], 8%; in test [7], 8%; in test [8], 3%. The residual activity was determined as 9% in [9] and 2% in [10].
For `COc1cc2nccc(Oc3ccc(NC(=O)Nc4cc(C)on4)c(Cl)c3)c2cc1OC`, the residual activity in [2] is 67%; in [3], 99%; in [5], 62%; in test [6], 20%; in test [8], 80%; in test [9], 71%. Also, in test [10], the residual activity amounted to 21%.
As to `COc1ccc(COc2ccc(Cc3cnc(N)nc3N)cc2OC)cc1`, the residual activity in test [4] is 71%.
Take `CCCCc1c(-c2ccc(O)cc2)[nH]c2nccnc12`: the residual activity in [3] was 74%; in test [4], 38%; in test [7], 76%; in [8], 72%; in test [9], 97%; in test [10], 86%.
For the compound `COc1ccc(CNC(=O)Nc2ncc([N+](=O)[O-])s2)cc1`, the residual activity in test [4] is 76%.
`COc1cc2c(cc1OC)-c1n[nH]c(Nc3cccc(F)c3)c1C2`: the residual activity worked out at 99% in test [2]; 73% in test [3]; 48% in test [4]; 108% in [5]; 47% in test [7]; 11% in test [8]. Further, the residual activity in test [9] was 74%; in [10] it was 42%.
As to `O=C(Nc1ccc(Cl)cc1)c1ccccc1NCc1ccncc1`, in [7], the residual activity was 75%.
Consider `Nc1nccc(-c2c(-c3ccc(F)cc3)ncn2C2CCNCC2)n1`, for which the residual activity in test [6] is 119%; in [7], 71%; in test [8], 27%.
As to `COc1ccc(Cl)cc1NC(=O)Nc1cc(C)nc2ccccc12`, the residual activity in [3] worked out at 86%; in [4], 77%; in [5], 75%; in [6], 86%; in test [7], 88%; in test [8] it was 89%.
On to `Oc1cccc(-c2nc(N3CCOCC3)c3oc4ncccc4c3n2)c1`, for which the residual activity in test [7] was determined as 74%; in [8], 88%.
For the compound `Nc1nc(Nc2ccc(S(N)(=O)=O)cc2)nn1C(=O)c1c(F)cccc1F`, the residual activity was found to be 73% in test [5], 64% in test [6], 107% in [9] and 80% in test [10].
On to `Cn1c2ccccc2c2c3c(c4c5ccccc5n(CCC#N)c4c21)CNC3=O`, for which the residual activity in [2] was determined as 77%; in test [3], 4%; in test [4] it was 5%; in test [5] it was 36%; in test [6], 34%; in [7], 9%. The residual activity in test [8] was determined as 4%; in [9], 21%; in test [10], 16%.
In the case of `N#C/C(=C1/Nc2ccccc2S1)c1ccnc(NCCc2cccnc2)n1`, the residual activity in test [2] is 68%; in test [7], 74%; in test [8], 50%; in [9], 96%; in test [10], 72%.
Consider `CC(C)(C)n1nc(Cc2cccc3ccccc23)c2c(N)ncnc21`, for which the residual activity in test [2] is 90%; in test [3], 91%; in [4], 80%; in test [5], 94%; in test [6] it was 63%; in test [7], 72%. The residual activity in [8] worked out at 30%; in test [9], 86%; in test [10], 26%.
As to `O=C1NC(=O)C(c2cn(CCCn3ccnc3)c3ccccc23)=C1Nc1ccccc1`, the residual activity in test [3] came out at 77%; in [4], 51%; in test [5], 104%; in [6], 39%; in [10], 47%.
Turning to `NC(=O)c1ccc(-c2nc(-c3ccc4c(c3)OCCO4)c(-c3ccccn3)[nH]2)cc1`, the residual activity worked out at 96% in test [3], 89% in test [4], 73% in test [7] and 70% in test [8].
Turning to `c1ccc(-c2cnc(Nc3ccc(OCCN4CCCC4)cc3)s2)cc1`, the residual activity was 104% in test [2]; 113% in [5]; 64% in test [7]; 20% in test [8]; 61% in test [9]; 12% in test [10].
`COc1ccc(-c2cnc3c(-c4ccsc4)cnn3c2)cc1`: the residual activity in [3] came to 91%; in test [4], 95%; in [7], 80%; in test [8] it was 87%; in test [9] it was 89%; in test [10], 76%.
On to `O=S(=O)(NCCNC/C=C/c1ccc(Br)cc1)c1cccc2cnccc12`, for which the residual activity amounted to 76% in [3]; 37% in test [4]; 45% in test [7]; 9% in test [8]; 75% in [10].
Take `O=C1Cc2c([nH]c3ccc(Br)cc23)-c2ccccc2N1`: the residual activity came out at 89% in test [2]; 51% in test [3]; 12% in test [4]; 82% in test [6]; 89% in test [7]; 68% in [8].
Consider `O=C1Nc2ccccc2/C1=C\c1c(Cl)[nH]c2ccccc12`, for which the residual activity in test [2] was determined as 85%; in test [4] it was 74%; in test [7], 77%; in [8], 30%.
For `Fc1ccc(-c2nc3n(c2-c2ccncc2)CCS3)cc1`, the residual activity in test [2] is 100%; in test [7], 89%; in test [8], 82%; in [9] it was 96%; in test [10] it was 67%.

The record behind these values is ChEMBL document CHEMBL2218924, “A broad activity screen in support of a chemogenomic map for kinase signalling research and drug discovery” (Biochem J, 2013).
